# Several values for one entry are separate records, joined by “and”; a condition that tells them apart may be missing. Identical values can stand only once. Records with an inconclusive call do not appear. Entries that show only a call come without a potency. The source holds several records for some structures; these can differ, active in one and inactive in another. Activity calls are given as the source filed them. Unless noted, the call rests on the fitted dose curve; in most records, active means well fitted curve in the direction sought with a large enough effect in the repeat runs; inconclusive means weak or mixed curves; inactive means no such curve, though single readings can be large; an effect the other way counts as inactive or inconclusive.
# How the values were obtained:
# [1] = qHTS assay to identify small molecule agonists of the estrogen receptor alpha (ER-alpha) signaling pathway in the presence of an antagonist - cell viability counter screen (AID 1259386);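 further: cells exposed to compounds for 22 h at 37 °C before the viability read; nearly all actives have a fitted effect of over 30% in size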; further: potency means the concentration at half of the fitted maximal effect
# Procedure, shortened: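 ICI-182,780 at 10.0nM final accompanies the compound titration (15 concentrations, 22hr, 37C) on VM7Luc4E2 cells. The CellTiter-Fluor fluorescence readout runs in the same wells as the luciferase assay.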
# [2] = molecular target: Progesterone receptor (Homo sapiens) (UniProt P06401); assay: qHTS assay to identify small molecule agonists of the progesterone receptor (PR) signaling pathway (AID 1346784; calls by dose curve; further: nearly all actives have a fitted effect of over 30% in size)
# Sequence of Progesterone receptor (Homo sapiens) (P06401 whole entry, looked up): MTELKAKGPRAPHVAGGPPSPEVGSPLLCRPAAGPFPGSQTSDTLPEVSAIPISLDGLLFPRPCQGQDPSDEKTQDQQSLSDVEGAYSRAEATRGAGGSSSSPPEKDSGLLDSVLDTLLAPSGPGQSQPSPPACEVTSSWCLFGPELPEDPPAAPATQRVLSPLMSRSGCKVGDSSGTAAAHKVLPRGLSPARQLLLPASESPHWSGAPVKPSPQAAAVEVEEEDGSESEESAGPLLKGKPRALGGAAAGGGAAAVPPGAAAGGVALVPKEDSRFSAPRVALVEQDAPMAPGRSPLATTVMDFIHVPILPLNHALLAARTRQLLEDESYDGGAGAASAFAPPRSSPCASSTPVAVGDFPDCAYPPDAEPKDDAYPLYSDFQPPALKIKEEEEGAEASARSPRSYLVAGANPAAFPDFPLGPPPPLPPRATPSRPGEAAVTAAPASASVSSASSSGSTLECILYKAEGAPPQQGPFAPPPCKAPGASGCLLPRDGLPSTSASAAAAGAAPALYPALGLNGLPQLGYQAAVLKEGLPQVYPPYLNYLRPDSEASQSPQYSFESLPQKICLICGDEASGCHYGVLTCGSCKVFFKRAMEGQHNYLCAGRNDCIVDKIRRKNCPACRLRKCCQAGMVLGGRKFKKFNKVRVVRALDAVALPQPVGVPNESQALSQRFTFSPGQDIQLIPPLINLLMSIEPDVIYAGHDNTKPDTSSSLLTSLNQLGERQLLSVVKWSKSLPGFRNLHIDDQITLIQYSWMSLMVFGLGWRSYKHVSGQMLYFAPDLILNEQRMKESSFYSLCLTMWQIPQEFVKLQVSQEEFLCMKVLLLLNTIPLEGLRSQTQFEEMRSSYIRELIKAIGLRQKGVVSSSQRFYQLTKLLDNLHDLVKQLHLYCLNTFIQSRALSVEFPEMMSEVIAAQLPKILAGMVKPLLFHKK
# Procedure, shortened: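 HEK 293T PR-UAS-bla reporter cells, 2% charcoal-stripped FBS; 6 hr settle at 37C/5% CO2, compound (DMSO) 16 hr, LiveBLAzer B/G FRET substrate 2 hr RT, fluorescence intensity read.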
# [3] = qHTS assay to identify small molecule antagonists of the progesterone receptor (PR) signaling pathway - cell viability counter screen (AID 1346798); further: series mostly up to about 92 µM; nearly all actives have a fitted effect of over 50% in size
# Procedure, shortened: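 Luminescence readout (CellTiter-Glo, 30 min, RT) of viability in PR-UAS-bla HEK293T cells exposed to compound and R5020 agonist for 16 hr at 37C, 5% CO2; run in the same wells as the beta-lactamase reporter read.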
# [4] = qHTS assay to identify small molecule agonists of the progesterone receptor (PR) signaling pathway - cell viability counter screen (AID 1346799; calls by dose curve; further: nearly all actives have a fitted effect of over 45% in size)
# Procedure, shortened: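 HEK293T PR-UAS-bla, 3,000 cells/well, 2% charcoal-stripped FBS; 6 h settle, compound 16 h at 37C/5% CO2; LiveBLAzer 2 h RT, then CellTiter-Glo 30 min RT, luminescence read.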
# [5] = qHTS assay to identify small molecule antagonists of the TGF-beta/Smad signaling pathway - cell viability counter screen (AID 1346824); further: nearly all actives have a fitted effect of over 50% in size; further: potency means the concentration at half of the fitted maximal effect
# Procedure, shortened: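 Cytotoxicity counter-screen run in the same wells as the beta-lactamase Smad reporter read: CellTiter-Glo luminescence after 30 min at room temperature. HEK 293T SBE-bla cells had 5 hr compound exposure at 37 C with TGF-beta1 (0.25 ng/mL stock).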
# [6] = qHTS assay to identify small molecule agonists of the TGF-beta/Smad signaling pathway - cell viability counter screen (AID 1346829); further: nearly all actives have a fitted effect of over 45% in size; further: potency means the concentration at half of the fitted maximal effect
# Procedure, shortened: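 Tox21 qHTS format: SBE-bla HEK 293T cells treated with DMSO-dissolved compounds for 5 hr; CellTiter-Glo luminescence after 30 min at room temperature.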
# [7] = qHTS assay to identify small molecule agonists of the TGF-beta/Smad signaling pathway (AID 1346859; active means well fitted activation curve with a large enough effect in the signal ratio in the repeat runs, not every such curve was filed as active; the % refers to the signal ratio; further: series mostly up to about 77 µM)
# Procedure, shortened: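 Read-out: fluorescence at 460 and 530 nm (405 nm excitation) after a 2 hr room-temperature incubation with beta-lactamase FRET substrate. SBE-bla HEK 293T cells had been treated with test compounds for 5 hr at 37 C.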
# [8] = molecular target: Thyrotropin-releasing hormone receptor (Homo sapiens) (UniProt P34981); assay: qHTS assay to identify small molecule antagonists of the thyrotropin-releasing hormone receptor (TRHR) signaling pathway (AID 1346877; active means well fitted inhibition curve with a large enough effect in the repeat runs, not every such curve was filed as active; further: series mostly up to about 51 µM)
# Sequence of Thyrotropin-releasing hormone receptor (Homo sapiens) (P34981 whole entry, looked up): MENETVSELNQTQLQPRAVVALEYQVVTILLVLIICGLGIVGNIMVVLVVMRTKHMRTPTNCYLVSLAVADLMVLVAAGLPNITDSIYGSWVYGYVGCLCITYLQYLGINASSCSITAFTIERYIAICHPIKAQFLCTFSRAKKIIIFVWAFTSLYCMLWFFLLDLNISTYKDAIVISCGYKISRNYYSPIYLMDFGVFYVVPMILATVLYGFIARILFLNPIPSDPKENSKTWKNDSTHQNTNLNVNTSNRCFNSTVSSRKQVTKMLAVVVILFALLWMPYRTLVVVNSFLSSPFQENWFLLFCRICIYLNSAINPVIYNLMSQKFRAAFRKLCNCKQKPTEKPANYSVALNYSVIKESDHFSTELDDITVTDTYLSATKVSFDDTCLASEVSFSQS
# Procedure, shortened: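 Screening used HEK293 cells engineered with TRHR, with a brief 5 min room-temperature compound exposure preceding addition of TRH to 1 nM. The read-out was kinetic calcium-dye fluorescence, concentration-response from 15 doses in triplicate.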
# [9] = molecular target: Thyrotropin-releasing hormone receptor (Homo sapiens) (UniProt P34981); assay: qHTS assay to identify small molecule agonists of the thyrotropin-releasing hormone receptor (TRHR) signaling pathway (AID 1346891; calls by dose curve;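 further: HEK293 cells expressing TRHR with calcium dye readout; series mostly up to about 58 µM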)
# Procedure, shortened: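 HEK293/TRHR cells, 1500 per well, 18 h 37 °C; Ca dye 2 h 37 °C; pin-tool compound addition (agonist mode); kinetic fluorescence 3 min, 1 s reads; 15 concentrations, triplicate.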
# [10] = Human pregnane X receptor (PXR) small molecule agonists, qHTS cell viability counter screen (AID 1346977); further: nearly all actives have a fitted effect of over 50% in size; further: potency means the concentration at half of the fitted maximal effect
# Procedure, shortened: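 Fluorescence read-out (CellTiter-Fluor) of viability in PXR-Luc HepG2 cells, multiplexed with the luciferase agonist read. Compounds in DMSO added after 5hr plating; 24hr total exposure at 37C, 5% CO2.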
# [11] = Caspase-3/7 induction in HepG2 cells by small molecules, qHTS assay (AID 1346978); further: nearly all actives have a fitted effect of over 15% in size
# Procedure, shortened: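 Caspase-3/7 induction was measured by Caspase-Glo 3/7 luminescence (30 min, room temperature) after a 17 hr compound exposure of wild-type HepG2 cells seeded at 2,000 per well and pre-incubated 5 hr.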
# [12] = Caspase-3/7 induction in CHO-K1 cells by small molecules, qHTS cell viability counter screen (AID 1346979); further: nearly all actives have a fitted effect of over 35% in size; further: potency means the concentration at half of the fitted maximal effect
# Procedure, shortened: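 CHO-K1 wt, 1,500 cells/well; 5hr pre-incubation 37C/5% CO2; compound pin transfer (DMSO); 16hr exposure; CellTiter-Fluor added, 1hr, fluorescence read.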
# [13] = Caspase-3/7 induction in CHO-K1 cells by small molecules, qHTS assay (AID 1346980); further: nearly all actives have a fitted effect of over 15% in size
# Procedure, shortened: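 Luminescent Caspase-Glo 3/7 read (30min, room temperature) quantified apoptosis induction. Cells were wild-type CHO-K1, treated with compound for 17hr at 37 C and 5% CO2.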
# [14] = Caspase-3/7 induction in HepG2 cells by small molecules, qHTS cell viability counter screen (AID 1346981); further: nearly all actives have a fitted effect of over 30% in size; further: potency means the concentration at half of the fitted maximal effect
# Procedure, shortened: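 Multiplexed with the caspase-3/7 assay: HepG2 cells, 16 hr compound treatment, CellTiter-Fluor viability detection by fluorescence.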
# [15] = molecular target: Nuclear receptor subfamily 1 group I member 2 (Homo sapiens) (UniProt O75469); assay: Human pregnane X receptor (PXR) small molecule agonists, qHTS assay (AID 1346982); further: nearly all actives have a fitted effect of over 35% in size; further: potency means the concentration at half of the fitted maximal effect
# Sequence of Nuclear receptor subfamily 1 group I member 2 (Homo sapiens) (O75469 whole entry, looked up): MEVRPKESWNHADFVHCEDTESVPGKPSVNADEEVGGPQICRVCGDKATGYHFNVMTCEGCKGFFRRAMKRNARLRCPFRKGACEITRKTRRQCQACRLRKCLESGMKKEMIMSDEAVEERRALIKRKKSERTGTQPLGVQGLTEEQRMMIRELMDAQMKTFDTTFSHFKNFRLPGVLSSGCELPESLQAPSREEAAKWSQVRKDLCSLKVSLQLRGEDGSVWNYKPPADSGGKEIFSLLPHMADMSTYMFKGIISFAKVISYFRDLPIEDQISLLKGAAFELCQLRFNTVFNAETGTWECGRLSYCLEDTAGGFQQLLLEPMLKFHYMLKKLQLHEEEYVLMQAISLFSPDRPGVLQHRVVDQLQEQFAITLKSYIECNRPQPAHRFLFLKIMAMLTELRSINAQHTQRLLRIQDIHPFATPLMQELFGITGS
# Procedure, shortened: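 We seeded PXR-Luc HepG2 cells in assay medium containing 5% charcoal-stripped FBS, added compounds 5 hr later, incubated 24 hr, and read luminescence with ONE-Glo reagent.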
# [16] = molecular target: Acetylcholinesterase (Homo sapiens) (UniProt P22303); assay: Acetylcholinesterase (AChE) small molecule antagonists: colormetric cell-based qHTS assay (AID 1347395; calls by dose curve; further: nearly all actives have a fitted effect of over 30% in size)
# Sequence of Acetylcholinesterase (Homo sapiens) (P22303 whole entry, looked up): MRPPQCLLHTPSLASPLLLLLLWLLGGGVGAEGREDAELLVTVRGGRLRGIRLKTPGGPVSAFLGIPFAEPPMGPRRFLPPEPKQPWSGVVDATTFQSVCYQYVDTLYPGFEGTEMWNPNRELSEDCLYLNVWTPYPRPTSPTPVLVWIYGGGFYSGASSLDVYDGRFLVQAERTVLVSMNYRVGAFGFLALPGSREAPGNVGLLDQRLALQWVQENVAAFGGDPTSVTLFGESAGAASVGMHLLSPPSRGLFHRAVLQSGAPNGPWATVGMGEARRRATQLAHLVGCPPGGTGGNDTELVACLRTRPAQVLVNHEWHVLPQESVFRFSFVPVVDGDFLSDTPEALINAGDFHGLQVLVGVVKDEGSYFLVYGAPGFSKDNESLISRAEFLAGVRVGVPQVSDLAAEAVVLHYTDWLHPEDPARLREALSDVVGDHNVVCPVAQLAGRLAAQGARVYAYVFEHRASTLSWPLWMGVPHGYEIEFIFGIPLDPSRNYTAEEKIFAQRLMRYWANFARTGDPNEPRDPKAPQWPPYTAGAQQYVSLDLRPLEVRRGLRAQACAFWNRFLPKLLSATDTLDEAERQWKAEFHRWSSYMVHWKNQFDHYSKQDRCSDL
# Procedure, shortened: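 SH-SY5Y cells; cpd 30 min 37 C; + DTNB/acetylthiocholine, 90 min 37 C; colorimetric thiocholine read; qHTS.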
# [17] = molecular target: Acetylcholinesterase (Homo sapiens) (UniProt P22303); assay: Acetylcholinesterase (AChE) small molecule antagonists: enzyme-based qHTS assay (AID 1347397; calls by dose curve; further: nearly all actives have a fitted effect of over 55% in size); details: Potency: AChE enzyme activity inhibition
# Procedure, shortened: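 Absorbance-based detection of thiocholine with DTNB served as the read-out. Recombinant human AChE was exposed to compound for 30 min at RT before a 10 min RT incubation with acetylthiocholine.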
# [18] = molecular target: Nuclear receptor subfamily 1 group I member 2 (Rattus norvegicus) (UniProt Q9R1A7); assay: Rat pregnane X receptor (rPXR) activation by small molecules, qHTS assay (AID 1346983); details: rPXR luciferase reporter cells, One-Glo luminescence, 24 h; max activation: stronger effect = higher value; further: nearly all actives have a fitted effect of over 20% in size; further: potency means the concentration at half of the fitted maximal effect
# Sequence of Nuclear receptor subfamily 1 group I member 2 (Rattus norvegicus) (Q9R1A7 whole entry, looked up): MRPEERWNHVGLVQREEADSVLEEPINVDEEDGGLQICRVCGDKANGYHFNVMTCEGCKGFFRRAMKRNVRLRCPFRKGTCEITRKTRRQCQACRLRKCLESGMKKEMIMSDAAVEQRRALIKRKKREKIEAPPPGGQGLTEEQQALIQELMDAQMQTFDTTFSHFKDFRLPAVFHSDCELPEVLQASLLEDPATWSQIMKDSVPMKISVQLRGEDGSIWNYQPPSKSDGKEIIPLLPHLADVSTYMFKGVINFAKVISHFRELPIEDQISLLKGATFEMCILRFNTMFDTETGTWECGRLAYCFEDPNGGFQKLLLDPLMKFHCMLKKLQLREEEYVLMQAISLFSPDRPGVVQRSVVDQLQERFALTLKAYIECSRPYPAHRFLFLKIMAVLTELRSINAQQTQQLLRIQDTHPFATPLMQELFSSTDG
# Procedure, shortened: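 Luminescent readout (One-Glo luciferase, 30 min room temperature) followed 24 hr compound treatment at 37 C of rPXR cells plated 2,000 per well and preincubated 5hr; qHTS format with compounds delivered in DMSO.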
# [19] = molecular target: Nuclear receptor subfamily 1 group I member 2 (Homo sapiens) (UniProt O75469); assay: Human pregnane X receptor (PXR) activation by small molecules, qHTS assay (AID 1346985); further: nearly all actives have a fitted effect of over 40% in size; further: potency means the concentration at half of the fitted maximal effect
# Procedure, shortened: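 DPX-2 cells (HepG2 co-transfected with a PXR response element and a CYP3A4-promoter luciferase construct) were seeded at 2,000 per well, rested 5 hr at 37C, then exposed to DMSO-dissolved compounds for 24 hr. Activation was read as luciferase luminescence.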
SMILES,Potency [1],Potency [2],Potency [3],Potency [4],Potency [5],Potency [6],outcome [7],Potency [8],Potency [9],Potency [10],Potency [11],Potency [12],Potency [13],Potency [14],Potency [15],Potency [16],Potency [17],Potency [18],Potency [19],max activation [18]
CCCN(CC1CC1)c1c([N+](=O)[O-])cc(C(F)(F)F)cc1[N+](=O)[O-],inactive,inactive,inactive,inactive,inactive,inactive,inactive,inactive,inactive,inactive,inactive,inactive,inactive,inactive,19.3 µM (active),inactive,inactive,,,
CCCCOC(=O)c1ccccc1C(=O)OCc1ccccc1,inactive,inactive,inactive,inactive,inactive,inactive,inactive,,inactive,inactive and 48.6 µM (active),inactive,inactive,inactive,inactive,inactive and 21.7 µM (active),inactive,inactive,,,
NC(=O)C(Cl)(Cl)Cl,inactive,inactive,inactive,inactive,inactive,inactive,inactive,inactive,inactive,inactive,inactive,inactive,inactive,inactive,inactive,inactive,inactive,,,
CC(C)(Cl)[N+](=O)[O-],inactive,inactive,inactive,,inactive,inactive,,inactive,inactive,inactive,inactive,inactive,inactive,inactive,,inactive,inactive,,,
Nc1ccc([N+](=O)[O-])cc1[N+](=O)[O-],53.1 µM (active),inactive,inactive,inactive,inactive,inactive,inactive,inactive,inactive,,inactive,47.3 µM (active),inactive,47.3 µM (active),inactive,inactive,inactive,,,
COC1=CC(=O)O[C@@H](CCc2ccccc2)C1,inactive,inactive,inactive,inactive,inactive,inactive,,inactive,inactive,inactive,inactive,,inactive,inactive,63.6 µM (active),inactive,inactive,,,
NCCCNCCCN,inactive,inactive,,inactive,inactive,inactive,inactive,inactive,inactive,inactive,inactive,inactive,inactive,inactive,,,,,,
Cc1c(F)c(F)c(COC(=O)C2C(/C=C(\Cl)C(F)(F)F)C2(C)C)c(F)c1F (stereo not drawn),inactive,inactive,inactive,inactive,,inactive,inactive,inactive,inactive,inactive,inactive,inactive,inactive,inactive,13.7 µM (active),inactive,inactive,,,
O=[Se]=O,21.5 µM (active),inactive,inactive,inactive,9.7 µM (active),4.86 µM (active),,inactive,inactive,24.2 µM (active),inactive,,inactive,21.5 µM (active),inactive,inactive,inactive,,,
CCOP(=O)(OCC)O/C(=C/Cl)c1ccc(Cl)cc1Cl,inactive,inactive,inactive,,inactive,,inactive,inactive,inactive,,inactive,,inactive,,4.86 µM (active),,,14.1 µM (active),3.98 µM (active),
Clc1ccc(C(OCCN2CCCCC2)c2ccccc2)cc1 (stereo not drawn),inactive,inactive,inactive,inactive,inactive,inactive,,,inactive,,inactive,inactive,inactive,inactive,inactive,inactive,inactive,,inactive,-3.11% (inactive)
O=Cc1ccc2c(c1)OCO2,inactive,inactive,inactive,inactive,inactive,inactive,inactive,inactive,inactive,inactive,inactive,inactive,inactive,inactive,,inactive,inactive,,,
c1ccc(CN2CCNCC2)cc1,inactive,inactive,inactive,inactive,inactive,inactive,inactive,,,inactive,inactive,inactive,inactive,inactive,inactive,inactive,inactive,,,
